The source made the active and inactive calls.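 Rule for the calls, unless noted: active = NADPH fluorescence slope more negative than the mean of all samples by about 3 SD, 99.7% confidence; inactive = the rest.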

The nature of experiment [1]: inhibitors of E-selectin induction by TNFa, primary screen, imaging, HUVEC, immunofluorescence, MLSMR starter and 10KST1 sets (AID 487;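 active = visually confirmed hit in the image check and inhibition above 20%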;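 for inhibition: signal is fraction of cell area covered by stained E-selectin grains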;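 for nuclei count: 100% = median nuclei count of all wells on the same plate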). Particulars: HUVEC TNFalpha-induced E-selectin immunofluorescence imaging, at 2 µM; inhibition: stronger effect = higher value; nuclei count: measured here: cell number, toxicity.
A short description of experiment [2]: DUSP6 inhibitors restoring Erk phosphorylation by chemical complementation, primary imaging in DUSP6-transfected HeLa (AID 609;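 active = compounds giving at least 50% inhibition in the cell-based MKP-3 phosphatase rescue imaging test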;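 for inhibition: phospho-Erk level distribution per well compared with pooled transfected vehicle control wells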). Particulars: HeLa MKP-3 transfected, phospho-Erk imaging KS statistic, at 10 µM, cells stimulated with TPA for 15 min.
In experiment [3] the target is Dual specificity protein phosphatase 6 (Homo sapiens) (UniProt Q16828). The description is as above. Particulars: HeLa MKP-3 transfected, phospho-Erk imaging KS statistic; at 10 µM; stronger effect = higher value; cells stimulated with TPA for 15 min.
Chain of Dual specificity protein phosphatase 6 (Homo sapiens) (Q16828 whole entry, looked up): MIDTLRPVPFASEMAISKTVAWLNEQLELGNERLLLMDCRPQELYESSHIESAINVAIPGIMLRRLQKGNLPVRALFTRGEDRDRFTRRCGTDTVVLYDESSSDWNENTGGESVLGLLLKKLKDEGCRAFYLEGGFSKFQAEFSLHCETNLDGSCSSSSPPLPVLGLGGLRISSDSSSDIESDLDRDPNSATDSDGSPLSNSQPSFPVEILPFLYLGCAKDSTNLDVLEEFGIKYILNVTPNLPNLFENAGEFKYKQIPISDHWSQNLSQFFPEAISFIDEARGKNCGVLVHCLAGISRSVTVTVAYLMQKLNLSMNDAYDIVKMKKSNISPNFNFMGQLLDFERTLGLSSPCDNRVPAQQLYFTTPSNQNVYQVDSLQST
In experiment [4] the target is Voltage-gated potassium channel subunit beta-2 (Rattus norvegicus) (UniProt P62483). In words: KvBeta enzyme negative modulators, primary screen, biochemical, NADPH fluorescence (AID 622;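 active = fluorescence slope higher than the sample average by over 3 SD, cut at about -0.22 in these data, passing the limit was not always enough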;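 note: slope of raw intensity against log time taken from 70 to 1610 s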). The following applies: recombinant KvBeta, 4-cyanobenzaldehyde reduction, at 10 µM, stronger effect = higher value.
Chain of Voltage-gated potassium channel subunit beta-2 (Rattus norvegicus) (P62483 whole entry, looked up): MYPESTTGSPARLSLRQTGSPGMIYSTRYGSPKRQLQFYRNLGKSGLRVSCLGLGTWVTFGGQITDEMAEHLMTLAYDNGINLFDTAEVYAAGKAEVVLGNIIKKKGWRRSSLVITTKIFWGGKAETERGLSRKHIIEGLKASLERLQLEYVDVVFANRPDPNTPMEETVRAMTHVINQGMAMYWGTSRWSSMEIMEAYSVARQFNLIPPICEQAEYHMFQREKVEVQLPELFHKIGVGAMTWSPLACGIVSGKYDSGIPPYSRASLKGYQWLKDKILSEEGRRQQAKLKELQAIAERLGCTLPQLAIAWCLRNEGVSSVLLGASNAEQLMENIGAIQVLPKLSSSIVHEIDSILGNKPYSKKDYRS
Experiment [5] has the same target. The experiment can be described thus: KvBeta positive modulators, primary screen, biochemical, NADPH fluorescence (AID 623).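 Note: fluorescence intensity change per second fitted from 20 to 320 s.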 Particulars: Recombinant KvBeta, NADPH fluorescence decrease slope, 10 min; at 10 µM; stronger effect = lower value.
Experiment [6] addresses Muscarinic acetylcholine receptor M4 (Homo sapiens) (UniProt P08173). The experiment can be described thus: compounds altering M4/GIRK thallium flux, either direction, primary screen, M4 allosteric agonist project, cell-based, HEK293 M4/GIRK, BTC-AM (AID 625;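 active = fluorescence slope after compound addition differing from the mean of all tested samples at 99.7% confidence, mostly higher but some lower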;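 note: thallium influx through GIRK channels coupled to M4 in HEK293 cells with BTC-AM dye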). The following applies: at 10 µM, actives lie on both sides.
Experiment [7] in a line: inhibitors of larval lipid processing in zebrafish, primary screen, whole organism, PED6 fluorescence, gall bladder and intestine (AID 686;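 active = a full or partial loss of lipid-probe fluorescence in the fish gall bladder, intestine or both, judged by eye; inactive = no fluorescence loss, or compound toxic to the fish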;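 note: larvae 5 to 7 days old with five fish per well; signal comes from phospholipase A2 cleavage of quenched PED6 carried via bile; overnight exposure to compound and PED6 before scoring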). The following applies: Zebrafish larvae PED6 lipid processing, fluorescence scoring; screened at 20 µM (by protocol).
The nature of experiment [8]: inhibitors of Chlamydomonas gravitaxis, primary screen, whole organism, Chlamydomonas reinhardtii, WT vs cilia-less mutant, absorbance, 96-well (AID 463189;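 active = inhibition at or above 50% relative to wild type and mutant plate controls; inactive = inhibition below 50%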;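 note: 0% = wild type cc124 cells in DMSO and 100% = ciliumless bld1 mutant cells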). The following applies: OD600 absorbance, 2 days, at 10 µM, stronger effect = higher value.
Experiment [9] has as its target Alpha-2C adrenergic receptor (Homo sapiens) (UniProt P18825). In words: modulators of alpha2C/GIRK thallium flux, primary screen, cell-based, HEK293 alpha2C/GIRK1/2 (AID 624;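 active = fluorescence slope after compound addition differing from the mean of all screened samples at 99.7% confidence, in either direction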;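 note: slope of fluorescence ratio to pre-addition baseline per second over 15 to 24 s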). The following applies: thallium flux BTC fluorescence, at 10 µM, actives lie on both sides.
Experiment [10] is described as follows: inhibitors of Sendai virus-induced IRF3 signaling, primary screen, TLR/RLR signaling modifier project, cell-based, Sendai virus stimulus, luciferase, 10K MLSCN set (AID 602276;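 active = inhibition at or above 50% at 10 µM; inactive = inhibition below 50%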;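 note: firefly luciferase from ISG56 promoter only with Renilla not read in this screen; 0% = Sendai virus plus DMSO and 100% = medium plus DMSO without virus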). Particulars: HEK293 RL24 IRF3 luciferase reporter, at 10 µM, stronger effect = higher value.
Experiment [11] can be described thus: inhibitors of poly I:C-induced TLR3 signaling, primary screen, cell-based, poly I:C stimulus, luciferase, 10K MLSCN set (AID 602277;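 active = inhibition of the reporter signal at or above 50%; inactive = inhibition below 50%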). Particulars: HEK293-TLR3 RL24 IRF3 luciferase reporter, at 10 µM, stronger effect = higher value.
A short description of experiment [12]: inhibitors of mutant huntingtin aggregation, primary screen, imaging, exon1htt(103Q)mCFP cells, high-content imaging (AID 483;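 active = visual image review flags a hit and inhibition of aggregation exceeds 20%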;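 note: compound exposure lasted 3 days before fixation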;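 for nuclei count: percent of the per-plate median nuclei count of sample wells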). Particulars: exon1htt(103Q)mCFP cell line, aggregate imaging, at 2 µM; inhibition of aggregation: stronger effect = higher value; nuclei count: measured here: cell count, toxicity.
Setting [13] is: measured here: cell density z-score.
Where [14] appears, read: measured here: nuclear c-Myc green intensity z-score.
Setting [15] is: measured here: nuclear pErk red intensity z-score, stronger effect = higher value.

Chain of Alpha-2C adrenergic receptor (Homo sapiens) (P18825 whole entry, looked up): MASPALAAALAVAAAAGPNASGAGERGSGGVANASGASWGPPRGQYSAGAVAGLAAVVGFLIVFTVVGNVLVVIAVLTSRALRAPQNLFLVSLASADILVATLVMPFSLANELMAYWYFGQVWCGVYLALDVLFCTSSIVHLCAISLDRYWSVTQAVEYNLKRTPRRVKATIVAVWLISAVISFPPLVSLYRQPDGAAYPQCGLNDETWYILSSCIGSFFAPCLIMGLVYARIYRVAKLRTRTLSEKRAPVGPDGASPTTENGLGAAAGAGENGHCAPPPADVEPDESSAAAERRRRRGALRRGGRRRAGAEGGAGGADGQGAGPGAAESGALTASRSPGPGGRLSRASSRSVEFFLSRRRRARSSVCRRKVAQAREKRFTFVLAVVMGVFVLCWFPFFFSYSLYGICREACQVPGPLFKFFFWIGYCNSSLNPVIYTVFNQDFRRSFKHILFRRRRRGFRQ
Chain of Muscarinic acetylcholine receptor M4 (Homo sapiens) (P08173 whole entry, looked up): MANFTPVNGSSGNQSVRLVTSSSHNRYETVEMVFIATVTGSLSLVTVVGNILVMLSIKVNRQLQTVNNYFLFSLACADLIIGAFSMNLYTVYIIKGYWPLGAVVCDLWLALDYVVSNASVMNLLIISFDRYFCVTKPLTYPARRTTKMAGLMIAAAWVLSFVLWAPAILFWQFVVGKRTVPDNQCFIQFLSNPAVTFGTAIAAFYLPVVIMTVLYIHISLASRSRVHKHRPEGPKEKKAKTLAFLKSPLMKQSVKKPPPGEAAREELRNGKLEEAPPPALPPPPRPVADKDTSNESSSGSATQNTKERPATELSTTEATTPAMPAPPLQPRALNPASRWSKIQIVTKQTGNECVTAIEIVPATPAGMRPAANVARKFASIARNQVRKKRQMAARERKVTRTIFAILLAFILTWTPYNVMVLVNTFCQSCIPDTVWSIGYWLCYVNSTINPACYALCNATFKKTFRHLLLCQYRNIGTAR

Turning to `O=C(CCN1CCc2ccccc2CC1)c1ccc2c(c1)OCCO2`, the inhibition is -194% (inactive) in experiment [1], 9.39% (inactive) in [3] and 40.1% (inactive) in experiment [8]. This compound came in with a nuclei count in experiment [1] of 154%. The z-score in experiment [2] (setting [13]) was determined as 1.21; in [2] (setting [14]) it was 0.758; in [2] (setting [15]), 0.122. Besides, the fluorescence slope in experiment [4] was -0.406 (inactive); in [6], 0.00461 (inactive). Moreover, the NADPH fluorescence slope in experiment [5] is -5.2e-05 (inactive). For the same compound, the call in [7] was inactive.
Regarding `Cc1cc(C)n(C(=O)CNC(=O)c2ccc3c(c2)OCCO3)n1`, the inhibition in [1] is -96.3% (inactive); in experiment [3], 18.9% (inactive); in [8], 12.4% (inactive). Besides, the nuclei count in [1] is 162%. The z-score in experiment [2] (setting [13]) was 1.78; in experiment [2] (setting [14]), -0.668; in experiment [2] (setting [15]), -1.28. Besides, the fluorescence slope in experiment [4] was -0.374 (inactive); in experiment [6], 0.00504 (inactive). Besides, in [5], the NADPH fluorescence slope is -5.5e-05 (inactive). For the same compound, in experiment [7], the result was inactive.
Turning to `CN(C)/C=C1\N=C(c2cccs2)OC1=O`, the inhibition in [1] was -85.3% (inactive); in experiment [3], 1.75% (inactive); in [8] it was 26.8% (inactive). The compound also yielded a nuclei count in experiment [1] of 178%. Also, the z-score in experiment [2] (setting [13]) is -0.766; in experiment [2] (setting [14]), -0.714; in experiment [2] (setting [15]) it was 0.335. Also, the fluorescence slope in [4] was -0.406 (inactive); in [6], 0.00407 (inactive). The NADPH fluorescence slope in [5] was -4e-05 (inactive). Further, the result in experiment [7] was inactive.
On to `CC1(C)CC(=O)C(C2=NC(C)(C)Cc3ccccc32)=C(O)C1`, for which the inhibition in experiment [1] was -46.3% (inactive); in [3] it was 15.1% (inactive); in experiment [8] it was -9.43% (inactive). The nuclei count in experiment [1] was 99.8%. For the same compound, the values for the z-score in experiment [2] (setting [13]), in experiment [2] (setting [14]) and in experiment [2] (setting [15]) were -0.0371, 0.246 and -0.668, respectively. Further, the fluorescence slope is -0.435 (inactive) in [4] and 0.00539 (inactive) in experiment [6]. In addition, the NADPH fluorescence slope in experiment [5] was 3.9e-06 (inactive). Besides, in [7], the compound was called inactive.
Turning to `COc1cccc(C(=O)OCCN(C)C(C)(C)C)c1`, the inhibition was -23.7% (inactive) in experiment [1], 17% (inactive) in [3] and 31.9% (inactive) in [8]. The same compound gave a nuclei count in experiment [1] of 128%. Besides, the z-score in experiment [2] (setting [13]) is 0.369; in experiment [2] (setting [14]), 1.71; in experiment [2] (setting [15]), -0.0558. For the same compound, the fluorescence slope in [4] is -0.414 (inactive); in experiment [6] it was 0.00557 (inactive). Moreover, in experiment [5], the NADPH fluorescence slope was -3.4e-05 (inactive). In addition, the result in [7] was inactive.
Turning to `CCC(C)(NC(=O)c1ccc(=O)[nH]c1)C(=O)NC1CCCC1` (centres undefined), the fluorescence slope in experiment [4] is -0.551 (inactive). For the same compound, in [5], the NADPH fluorescence slope was -5e-05 (inactive). Also, the slope in experiment [9] was 0.00548 (inactive). Besides, the inhibition in [10] was 8% (inactive); in [11], 24.2% (inactive).
As for `O=C1[C@@H]2C(c3ccccc3Cl)=NO[C@@H]2C(=O)N1Cc1ccccc1`, the inhibition of aggregation in experiment [12] was -2.9% (inactive). Moreover, the nuclei count in experiment [12] was 90.6%; in experiment [1] it was 213%. Moreover, the inhibition in experiment [1] was -238% (inactive); in experiment [10], 9.22% (inactive); in [11] it was 12.2% (inactive). In [4], the fluorescence slope is -0.328 (inactive). Also, in experiment [5], the NADPH fluorescence slope is -5.7e-05 (inactive). The slope in experiment [9] is 0.00529 (inactive).
With `C1CCC2=NCCCN2CC1`, in [12], the inhibition of aggregation is 7.9% (inactive). The nuclei count in [12] is 102%; in [1], 99.2%. The inhibition is -40.2% (inactive) in experiment [1], 10.9% (inactive) in experiment [10] and 20.9% (inactive) in experiment [11]. The fluorescence slope in experiment [4] was -0.37 (inactive). The NADPH fluorescence slope in [5] is 4.2e-05 (inactive). Moreover, the slope in experiment [9] is 0.00592 (inactive).
Regarding `COc1ccc(CCN(C)CCCC(C#N)(c2ccc(OC)c(OC)c2)C(C)C)cc1OC` (centres undefined), the inhibition is -110% (inactive) in experiment [1], 12.4% (inactive) in experiment [3], 2.16% (inactive) in [10] and 27% (inactive) in [11]. In [1], this compound registered a nuclei count of 114%. The z-score in [2] (setting [13]) was -0.13; in experiment [2] (setting [14]) it was -0.251; in experiment [2] (setting [15]), -0.441. For the same compound, the fluorescence slope in [4] was -0.461 (inactive). Also, the NADPH fluorescence slope in experiment [5] was -2.2e-05 (inactive).
For the compound `Cc1cc(C)cc(N(CC(=O)Nc2cccc(C)n2)S(=O)(=O)c2c(C)noc2C)c1`, in experiment [4], the fluorescence slope is -0.598 (inactive). Also, in [5], the NADPH fluorescence slope is -3.4e-05 (inactive). Also, the slope in experiment [9] was 0.00547 (inactive). The inhibition in [10] is 11.9% (inactive); in experiment [11] it was 42.2% (inactive).
With `CN1[C@@H]2CC(OC(=O)[C@H](CO)c3ccccc3)C[C@H]1[C@@H]1O[C@@H]12` (some centres undefined), the inhibition was -56.4% (inactive) in experiment [1], 15.3% (inactive) in experiment [3], 2.34% (inactive) in experiment [10] and 25.9% (inactive) in experiment [11]. Moreover, the nuclei count in [1] was 129%. The results for the z-score in [2] (setting [13]), in experiment [2] (setting [14]) and in experiment [2] (setting [15]) were 0.18, -0.245 and -0.715, respectively. Besides, the fluorescence slope in [4] was -0.461 (inactive). Moreover, in experiment [5], the NADPH fluorescence slope was -3e-05 (inactive). Further, in [9], the slope is 0.00551 (inactive).
Consider `CCOC(=O)C1CCCN(c2cc(=O)n(Cc3ccc(F)cc3)c(=O)[nH]2)C1` (centres undefined), for which the figures for the fluorescence slope in [4] and in [6] were -0.387 (inactive) and 0.0077 (inactive), respectively. Also, the NADPH fluorescence slope in experiment [5] is -1.6e-05 (inactive). Besides, the inhibition in experiment [10] was 11.9% (inactive); in experiment [11], 19.7% (inactive).
Consider `CCOc1ccc2[nH]c(C)cc(=O)c2c1`, for which the fluorescence slope in experiment [4] was -0.554 (inactive). For the same compound, in [5], the NADPH fluorescence slope was 1.5e-05 (inactive). In experiment [9], the slope is 0.00617 (inactive). In addition, the inhibition in [10] was -6.31% (inactive); in [11], 16% (inactive).

Source of the values: PubChem BioAssay.
